According to publication PMC4336329 (PLoS ONE, 2015):
About 14,000 (4.5%) of roughly 310,000 compounds showed an effect of 50% or more. Effects have a minus sign here. The list comes from a sample in which strong results are over-represented; it also holds similar structures and randomly drawn compounds.

These compounds were tested against human ether-à-go-go-related gene (hERG) potassium channel (human, UniProt Q12809) (assay: primary screen, population patch clamp on CHO cells stably expressing hERG; higher = less effect of the substance).
human ether-à-go-go-related gene (hERG) potassium channel, sequence (Q12809 whole entry, looked up): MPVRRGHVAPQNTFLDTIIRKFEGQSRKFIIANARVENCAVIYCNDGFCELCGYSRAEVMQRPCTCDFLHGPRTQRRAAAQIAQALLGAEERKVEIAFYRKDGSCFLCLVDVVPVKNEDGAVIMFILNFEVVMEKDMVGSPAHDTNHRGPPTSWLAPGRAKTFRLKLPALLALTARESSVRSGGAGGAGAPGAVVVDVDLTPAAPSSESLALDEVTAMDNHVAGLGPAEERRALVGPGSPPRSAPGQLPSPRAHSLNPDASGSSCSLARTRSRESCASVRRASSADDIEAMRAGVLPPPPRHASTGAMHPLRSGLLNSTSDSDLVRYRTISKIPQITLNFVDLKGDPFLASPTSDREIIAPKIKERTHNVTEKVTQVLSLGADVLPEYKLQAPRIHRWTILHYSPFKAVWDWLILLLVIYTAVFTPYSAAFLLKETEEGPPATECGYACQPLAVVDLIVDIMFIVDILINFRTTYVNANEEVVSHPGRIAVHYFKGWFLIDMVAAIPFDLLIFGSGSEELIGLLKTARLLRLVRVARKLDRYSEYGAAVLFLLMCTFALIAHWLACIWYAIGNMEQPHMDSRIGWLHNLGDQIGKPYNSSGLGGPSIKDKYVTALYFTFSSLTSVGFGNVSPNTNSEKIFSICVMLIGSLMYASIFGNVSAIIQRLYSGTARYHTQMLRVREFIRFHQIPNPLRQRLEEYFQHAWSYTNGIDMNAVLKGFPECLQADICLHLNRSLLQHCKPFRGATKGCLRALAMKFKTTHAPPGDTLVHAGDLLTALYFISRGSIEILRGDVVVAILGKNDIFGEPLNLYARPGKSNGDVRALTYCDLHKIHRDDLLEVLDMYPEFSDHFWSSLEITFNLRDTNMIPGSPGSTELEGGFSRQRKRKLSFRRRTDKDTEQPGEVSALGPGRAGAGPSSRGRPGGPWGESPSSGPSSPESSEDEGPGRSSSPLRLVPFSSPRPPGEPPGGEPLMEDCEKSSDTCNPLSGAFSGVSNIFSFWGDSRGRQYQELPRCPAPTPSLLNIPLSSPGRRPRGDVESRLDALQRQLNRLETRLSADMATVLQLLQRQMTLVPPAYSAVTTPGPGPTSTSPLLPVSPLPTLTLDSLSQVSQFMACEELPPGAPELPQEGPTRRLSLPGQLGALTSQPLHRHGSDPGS
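Also: peak tail current of the secondary pulse compared with the same well before compound.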

SMILES | hERG current change (%, negative = inhibition) at 10uM
O=C(Nc1ccc(Nc2ccccc2)cc1)c1cc([N+](=O)[O-])ccc1Cl | 11.2%
CC(C)C[C@H]1CN=C(Nc2ccccc2)N1CC1CCC1 | -30.2%
COc1cc2nc(CN3CCN(S(=O)(=O)c4c(F)cccc4F)CC3)[nH]c(=O)c2cc1OC | -33.4%
Cc1ccc(S(=O)(=O)N2CCCCC2)cc1C(=O)NCCCN1CCOCC1 | 16.7%
COc1ccc(/C=C/C(=O)c2ccc(Cl)s2)cc1O | 1.69%
Cc1nc2c3ccccc3n(CCN3CCCCC3)c2s1.Cl | -28.9%
O=C(NCc1ccc(F)cc1)c1cccnc1C(=O)O | 13.5%
C(#Cc1ccccc1)CN1CCOCC1.Cl | 22.9%
O=C(CN1CCC(n2nnc3cc(F)ccc32)CC1)N1CCCc2ccccc21 | -64.2%
Cc1ccccc1SCC(=O)Nc1cc(C(F)(F)F)ccc1N1CCOCC1 | -1.77%
COc1ccc(CCNC(=O)CCCCCN2C(=O)c3ccccc3C2=O)cc1 | -28.6%
COc1ccccc1N1CCN(S(=O)(=O)c2ccccc2F)CC1 | -23.3%
N#Cc1c(SCC(N)=O)nsc1SCc1ccc(Cl)cc1 | -0.34%
COc1cc(C(=O)NC2CC3CCCC(C2)N3Cc2ccccc2)cc(OC)c1OC (stereo not shown) | 8.89%
CN(C)CCSc1nc(-c2ccccc2)nc2c1COC(C)(C)C2 | -69.1%
COc1ccc2cc(-c3[nH]ncc3CN3CCCC3c3nonc3C)ccc2c1 (stereo not shown) | 0.998%
Cc1ccc(-c2nnc(OCCN3CCOCC3)c3ccccc23)cc1 | -43.4%
Oc1ccc(N2CCN(c3ncnc4sc5c(c34)CCC5)CC2)cc1 | -7.35%
CCOc1ccc(/C(O)=C2/C(=O)C(=O)N(CCCN3CCOCC3)C2c2ccc(C)cc2)cc1C (stereo not shown) | 23.8%
CC(=O)c1c(NCCc2ccccc2)nc(=S)n(-c2ccccc2)c1C | 7.04%
CCN(CC(=O)Nc1ccc(OC)cc1)C(=O)c1cc(-c2cccs2)nn1-c1ccccc1 | -15.4%
Cc1cc(-n2c(C)cc(C(=O)CSc3nnnn3-c3ccc(Cl)cc3)c2C)no1 | -3.04%
COc1ccc(OC)c2c1C(=O)c1ccccc1C2=O | -5.81%

SMILES | hERG current change (%, negative = inhibition) at 10uM
O=C(COC(=O)c1cc(=O)c2ccccc2o1)NCC1CCCCC1 | 6.26%
CCOCCn1c(CN2CCN(c3ccc(F)cc3)CC2)nc2c1c(=O)n(C)c(=O)n2C | -56.2%
COCC1CCN(C(=O)c2cc(COc3cncc(Cl)c3)on2)C1 (stereo not shown) | 5.09%
COc1cc(CN2CCN(C(=O)CC(C)C)CC2)c([N+](=O)[O-])cc1OC | 8.77%
O=C(COc1ccc2ccc(=O)oc2c1)NC1CCCCC1 | 1.43%
Cc1c(-c2cc[n+]([O-])cc2)oc2ccc(Br)cc2c1=O | -54.2%
CNC(=O)C(C)c1ncc(C(F)(F)F)cc1Cl (stereo not shown) | 17.6%
CN(C)CCCNC(=O)c1ccc(Cl)c(S(=O)(=O)N(C)c2ccccc2)c1.Cl | -35%
C=CCn1sc(N)c(C(=O)OCC)c1=S | 0.673%
CCN1CCN(S(=O)(=O)c2ccc(Cl)c(C(=O)Nc3ccc(C(=O)N(CC)CC)cc3)c2)CC1 | 0.597%
O=C(NCCCN1CCOCC1)c1c(O)c2cc(Br)cc(Br)c2[nH]c1=O | -64.6%
CCCCn1nc(NC(=O)COC)c2cc3cc(OC)ccc3nc21 | -53.2%
COc1ccc(C(=O)N=c2sc3c(C)ccc(OC)c3n2C)cc1 | 6.32%
COc1ccccc1NC(=O)C1CCCN(c2ncnc3c2nc2n3CCCCC2)C1 (stereo not shown) | -45.5%
CCC1CCCCN1CCCNC(=O)C(C)n1nc(C)c2sc3ccccc3c2c1=O (stereo not shown) | -69.8%
COCC1CCCN(Cc2nc(Cc3ccccc3)no2)C1 (stereo not shown) | 11.6%
Fc1ccc(N/N=C(/c2ccccc2)c2ccccn2)cc1 | -12.5%
CCCNC(=O)c1c(N)n(-c2cccc(OC)c2)c2nc3ccccc3nc12 | -5.21%
COCC(=O)Nc1nc2n(n1)C(c1ccccc1Cl)CC(c1ccc(OC)cc1)N2 (stereo not shown) | -18.6%
CC(C)N1CCc2c(sc(NC(=O)Cc3ccccc3)c2C(N)=O)C1.Cl | -11.5%
O=C(NCCN1CCCCC1)Nc1ccc([N+](=O)[O-])cc1 | -41.4%
O=C(NCCOc1ccccc1)c1cc(C(=O)NCCOc2ccccc2)cc([N+](=O)[O-])c1 | -15.2%
CCCCc1ccc(NC(=O)C(=O)NCCN2CCN(C(=O)c3ccc([N+](=O)[O-])cc3)CC2)cc1 | -22.4%

SMILES | hERG current change (%, negative = inhibition) at 10uM
CCOC(=O)CSc1nnc([C@H](Cc2ccccc2)NC(=O)OC(C)(C)C)o1 | -14.3%
Cc1c(C)c2ccc(OC(C)C(=O)NCCc3c[nH]c4ccccc34)cc2oc1=O (stereo not shown) | -2.3%
COc1ccc(CC(C)N2CCN(c3ccccc3)CC2)cc1OC (stereo not shown) | -64%
COCCNC(=O)C1CCN(Cc2cccc(OCc3ccccc3)c2)CC1 | -12.2%
O=C(NCc1nc2ccccc2[nH]1)C1=C[C@@H](c2ccccc2)C[C@@H](OCCCCO)O1 | -46.5%
CCOc1ccccc1NC(=O)CN1CCC(NC(=O)c2ccccc2C)CC1 | -59.4%
CCc1ccccc1N1CCN(S(=O)(=O)c2ccc(F)c(C)c2)CC1 | 4.43%
CCc1ccccc1OCC(=O)N(CC)CC(=O)NCc1ccc(F)cc1 | 8%
CC(C)(C)c1ccccc1OCCN1CCCC1 | -24.1%
Cc1cccn2c(=O)c3cc(C(=O)NCC4CCCO4)c(=N)n(Cc4cccnc4)c3nc12 (stereo not shown) | -95.1%
CCn1cc(S(=O)(=O)CC(=O)Nc2ccc3c(c2)OCCO3)c2ccccc21 | -13.1%
COc1ccc(CNC(=O)[C@H](Cc2ccccc2)NC(=O)C2CCN(C(=O)[C@H](C)N)CC2)cc1 | -2.78%
Cl.OC1(c2ccccc2)CCN(Cc2ccccc2)C2CCCCC21 (stereo not shown) | -15.6%
COc1cccc2sc(N(CCCN(C)C)C(=O)CCS(=O)(=O)c3ccccc3)nc12 | -62.7%
Cc1ccc(-c2c[n+](CC(=O)Nc3nc(-c4ccc(F)cc4)cs3)c3n2CCC3)cc1.[Cl-] | -74.2%
O=C1c2ccccc2NC(c2cccc(F)c2)N1Cc1ccco1 (stereo not shown) | -48.6%
Cc1c(CN2CCC(C(=O)Nc3cccc(-c4cccc(Cl)c4)c3)CC2)cnn1C | -61.4%
Cc1ccc(CNS(=O)(=O)c2cc3c4c(c2)CCN4C(=O)CC3)cc1 | -29.4%
CCOC(=O)C(=NCCCN(C)C)NNc1cc(C(F)(F)F)ccc1Cl | -18.5%
CCOc1ccccc1NS(=O)(=O)c1ccc2c(c1)NC(=O)CCS2 | -46%
COCCN(C(=S)Nc1ccc(C)cc1)C(C)c1cccnc1 (stereo not shown) | -22.9%
